# Experimental data reported in PubChem BioAssay (NCI).
# About 79,000 compounds went through this panel and 15% of them were active in at least one assay; those are over-represented in the sample as a whole. Values without a mark were called inactive. Calls of active or inactive are those of the source. No stated cut-off is given here; in the data, active means growth inhibition above about 70%; inactive means the rest.
# How the values were obtained:
# [1] = NCI Yeast Anticancer Drug Screen. Data for the rad52 strain (AID 147);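 further: 0% = growth of vehicle-treated control cultures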; conditions: S. cerevisiae rad52 mutant growth inhibition, hits give high values
# Outline: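 Yeast strain carrying a DNA damage repair alteration was exposed to test compounds. Growth inhibition was measured relative to vehicle-treated controls.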
# [2] = NCI Yeast Anticancer Drug Screen. Data for the wt1 strain (AID 149);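 further: 0% = growth of vehicle-treated wt1 cultures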; conditions: S. cerevisiae wt1 strain (SPY 50644) growth inhibition, hits give high values
# Outline: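 Using yeast strain wt1, compound-induced growth inhibition was determined against vehicle-treated cultures.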
# [3] = NCI Yeast Anticancer Drug Screen. Data for the rad50EPP+ strain (AID 151);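 further: 0% = growth of vehicle-treated control cultures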; conditions: S. cerevisiae rad50 mutant strain, hits give high values
# Outline: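 Yeast strain carrying rad50 alteration (rad50EPP+) exposed to compounds; growth inhibition measured relative to vehicle-treated controls.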
# [4] = NCI Yeast Anticancer Drug Screen. Data for the mgt1 strain (AID 153); conditions: S. cerevisiae mgt1 mutant growth inhibition, hits give high values
# Outline: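 Yeast mgt1 strain (DNA repair/cell-cycle alteration panel) exposed to compounds; growth inhibition measured relative to vehicle-treated controls.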
# [5] = NCI Yeast Anticancer Drug Screen. Data for the rad50 strain (AID 155);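 further: 0% = growth of vehicle-only cultures of the same strain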; conditions: S. cerevisiae rad50 strain growth inhibition, hits give high values
# Outline: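 Relative growth inhibition (compound vs vehicle) was measured in yeast with a defined repair-gene alteration.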
# [6] = NCI Yeast Anticancer Drug Screen. Data for the mec2-1 strain (AID 157); conditions: S. cerevisiae mec2-1 strain, hits give high values
# Outline: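 mec2-1 yeast strain, carrying an alteration in DNA damage repair or cell cycle control, was exposed to compounds; growth inhibition was measured relative to vehicle-treated controls.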
# [7] = NCI Yeast Anticancer Drug Screen. Data for the rad14 strain (AID 159);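 further: 0% = growth of vehicle-treated control cultures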; conditions: S. cerevisiae rad14 strain growth inhibition, hits give high values
# Outline: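 Screen for anticancer potential: a yeast strain altered in DNA damage repair is grown with compound, and reduced growth is quantified against vehicle controls.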
# [8] = NCI Yeast Anticancer Drug Screen. Data for the sgs1 mgt1 strain (AID 161);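 further: 0% = growth of cultures given vehicle only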; conditions: S. cerevisiae sgs1 mgt1 strain, hits give high values
# Outline: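 Yeast cells carrying a defined DNA-repair defect were exposed to test compounds. Growth inhibition was measured relative to vehicle-treated controls.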
# [9] = NCI Yeast Anticancer Drug Screen. Data for the CLN2oe strain (AID 163);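 further: 0% = growth of vehicle-only control cultures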; conditions: S. cerevisiae CLN2oe strain, hits give high values
# Outline: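 Yeast cells carrying a defined cell-cycle control alteration were exposed to test compounds. Growth inhibition was scored against vehicle-treated control cultures.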
# [10] = NCI Yeast Anticancer Drug Screen. Data for the cln2 rad14 strain (AID 165);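 further: 0% = growth equal to vehicle treated cultures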; conditions: S. cerevisiae cln2 rad14 strain, hits give high values
# Outline: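 Yeast carrying cln2 and rad14 alterations (cell cycle control and DNA damage repair) were exposed to compounds. Growth inhibition was measured against vehicle-treated controls.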
# [11] = NCI Yeast Anticancer Drug Screen. Data for the bub3 strain (AID 167); conditions: S. cerevisiae bub3 mutant strain, hits give high values
# Outline: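 Screening used yeast with an engineered genetic alteration affecting cell cycle control. Compound-exposed cultures were compared with vehicle cultures, and reduced growth was taken as inhibition.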
# [12] = NCI Yeast Anticancer Drug Screen. Data for the wt2 strain (AID 169);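 further: 0% = growth of vehicle-treated yeast cultures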; conditions: S. cerevisiae wt2 strain growth inhibition, hits give high values
# Outline: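 Yeast cells were exposed to test compounds, and growth inhibition was measured relative to vehicle-treated controls.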
# [13] = NCI Yeast Anticancer Drug Screen. Data for the mlh1 strain (AID 171);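 further: 0% = growth of vehicle-treated control cultures of the same strain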; conditions: S. cerevisiae mlh1 strain growth inhibition, hits give high values
# Outline: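 Yeast carrying a defined genetic alteration in DNA damage repair or cell cycle control were exposed to test compounds. Growth inhibition was measured relative to vehicle-treated controls.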
# [14] = NCI Yeast Anticancer Drug Screen. Data for the sgs1 strain (AID 173);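 further: 0% = growth of vehicle-only control cultures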; conditions: S. cerevisiae sgs1 mutant, hits give high values
# Outline: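 Yeast mutant strains carrying defined defects in DNA damage repair or cell cycle control were exposed to test compounds. Growth inhibition was scored against vehicle-treated controls.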
# [15] = NCI Yeast Anticancer Drug Screen. Data for the mlh1 rad18 strain (AID 175); conditions: S. cerevisiae mlh1 rad18 strain growth inhibition, hits give high values
# Outline: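 Growth inhibition of the yeast strain was measured after compound exposure and expressed relative to vehicle-treated controls. The strain carries defined defects in DNA damage repair.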
# [16] = NCI Yeast Anticancer Drug Screen. Data for the rad18 strain (AID 177); conditions: S. cerevisiae rad18 mutant growth inhibition, hits give high values
# Outline: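 Yeast carrying a defined DNA damage repair alteration were exposed to compounds. Growth inhibition was expressed relative to vehicle-treated controls.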
# [17] = at 5.0 µM (retest, dose inferred, filed as 0.5)
# [18] = at 50.0 µM (retest, dose inferred, filed as 5.0)
compound,measurement,setting,value
c1ccc2cc3n[se]nc3cc2c1,growth inhibition,[1]; at 1.2 µM,2%
same,growth inhibition,[1]; at 3.7 µM,5%
same,growth inhibition,[1]; at 11.0 µM,17%
same,growth inhibition,[1]; at 33.0 µM,47%
same,growth inhibition,[1]; at 100.0 µM,96% (active)
same,growth inhibition,[2]; at 1.2 µM,5%
same,growth inhibition,[2]; at 3.7 µM,2%
same,growth inhibition,[2]; at 11.0 µM,6%
same,growth inhibition,[2]; at 33.0 µM,13%
same,growth inhibition,[2]; at 100.0 µM,72% (active)
same,growth inhibition,[3]; at 1.2 µM,2%
same,growth inhibition,[3]; at 3.7 µM,13%
same,growth inhibition,[3]; at 11.0 µM,33%
same,growth inhibition,[3]; at 33.0 µM,64%
same,growth inhibition,[3]; at 100.0 µM,86% (active)
same,growth inhibition,[4]; at 1.2 µM,6%
same,growth inhibition,[4]; at 3.7 µM,7%
same,growth inhibition,[4]; at 11.0 µM,5%
same,growth inhibition,[4]; at 33.0 µM,27%
same,growth inhibition,[4]; at 100.0 µM,94% (active)
same,growth inhibition,[5]; at 1.2 µM,3%
same,growth inhibition,[5]; at 3.7 µM,5%
same,growth inhibition,[5]; [17],-14%
same,growth inhibition,[5]; at 11.0 µM,19%
same,growth inhibition,[5]; at 33.0 µM,79% (active)
same,growth inhibition,[5]; [18],55%
same,growth inhibition,[5]; at 50.0 µM,97.5% (active)
same,growth inhibition,[5]; at 100.0 µM,96% (active)
same,growth inhibition,[6]; at 1.2 µM,1%
same,growth inhibition,[6]; at 3.7 µM,2%
same,growth inhibition,[6]; [17],-14%
same,growth inhibition,[6]; at 11.0 µM,8%
same,growth inhibition,[6]; at 33.0 µM,16%
same,growth inhibition,[6]; [18],3%
same,growth inhibition,[6]; at 50.0 µM,39.4%
same,growth inhibition,[6]; at 100.0 µM,93% (active)
same,growth inhibition,[7]; at 1.2 µM,3%
same,growth inhibition,[7]; at 3.7 µM,4%
same,growth inhibition,[7]; at 11.0 µM,5%
same,growth inhibition,[7]; at 33.0 µM,18%
same,growth inhibition,[7]; at 100.0 µM,98% (active)
same,growth inhibition,[8]; [17],-15%
same,growth inhibition,[8]; [18],44%
same,growth inhibition,[8]; at 50.0 µM,45.2%
same,growth inhibition,[9]; at 1.2 µM,-5%
same,growth inhibition,[9]; at 3.7 µM,0%
same,growth inhibition,[9]; at 11.0 µM,15%
same,growth inhibition,[9]; at 33.0 µM,14%
same,growth inhibition,[9]; at 100.0 µM,78% (active)
same,growth inhibition,[10]; [17],-21%
same,growth inhibition,[10]; [18],2%
same,growth inhibition,[10]; at 50.0 µM,-2.35%
same,growth inhibition,[11]; at 1.2 µM,-1%
same,growth inhibition,[11]; at 3.7 µM,1%
same,growth inhibition,[11]; [17],13%
same,growth inhibition,[11]; at 11.0 µM,4%
same,growth inhibition,[11]; at 33.0 µM,28%
same,growth inhibition,[11]; [18],25%
same,growth inhibition,[11]; at 50.0 µM,56.8%
same,growth inhibition,[11]; at 100.0 µM,96% (active)
same,growth inhibition,[12]; at 1.2 µM,0%
same,growth inhibition,[12]; at 3.7 µM,1%
same,growth inhibition,[12]; at 11.0 µM,8%
same,growth inhibition,[12]; at 33.0 µM,26%
same,growth inhibition,[12]; at 100.0 µM,95% (active)
same,growth inhibition,[13]; at 1.2 µM,2%
same,growth inhibition,[13]; at 3.7 µM,4%
same,growth inhibition,[13]; at 11.0 µM,11%
same,growth inhibition,[13]; at 33.0 µM,34%
same,growth inhibition,[13]; at 100.0 µM,97% (active)
same,growth inhibition,[14]; at 1.2 µM,2%
same,growth inhibition,[14]; at 3.7 µM,4%
same,growth inhibition,[14]; at 11.0 µM,12%
same,growth inhibition,[14]; at 33.0 µM,33%
same,growth inhibition,[14]; at 100.0 µM,91% (active)
same,growth inhibition,[15]; [17],-11%
same,growth inhibition,[15]; [18],24%
same,growth inhibition,[15]; at 50.0 µM,76.2% (active)
same,growth inhibition,[16]; at 1.2 µM,4%
same,growth inhibition,[16]; at 3.7 µM,13%
same,growth inhibition,[16]; at 11.0 µM,4%
same,growth inhibition,[16]; at 33.0 µM,68%
same,growth inhibition,[16]; at 100.0 µM,96% (active)
Cc1ccc2c(c1)C1(C)c3cc(C)ccc3SP1S2 (stereo unspecified),growth inhibition,[1]; at 1.2 µM,20%
same,growth inhibition,[1]; at 3.7 µM,22%
same,growth inhibition,[1]; at 11.0 µM,20%
same,growth inhibition,[1]; at 33.0 µM,51%
same,growth inhibition,[1]; at 100.0 µM,55%
same,growth inhibition,[2]; at 1.2 µM,19%
same,growth inhibition,[2]; at 3.7 µM,9%
same,growth inhibition,[2]; at 11.0 µM,25%
same,growth inhibition,[2]; at 33.0 µM,26%
same,growth inhibition,[2]; at 100.0 µM,36%
same,growth inhibition,[3]; at 1.2 µM,4%
same,growth inhibition,[3]; at 3.7 µM,7%
same,growth inhibition,[3]; at 11.0 µM,17%
same,growth inhibition,[3]; at 33.0 µM,47%
same,growth inhibition,[3]; at 100.0 µM,50%
same,growth inhibition,[4]; at 1.2 µM,10%
same,growth inhibition,[4]; at 3.7 µM,3%
same,growth inhibition,[4]; at 11.0 µM,9%
same,growth inhibition,[4]; at 33.0 µM,37%
same,growth inhibition,[4]; at 100.0 µM,43%
same,growth inhibition,[5]; at 1.2 µM,17%
same,growth inhibition,[5]; at 3.7 µM,11%
same,growth inhibition,[5]; [17],-4%
same,growth inhibition,[5]; at 11.0 µM,18%
same,growth inhibition,[5]; at 33.0 µM,39%
same,growth inhibition,[5]; [18],51%
same,growth inhibition,[5]; at 50.0 µM,71.7% (active)
same,growth inhibition,[5]; at 100.0 µM,54%
same,growth inhibition,[6]; at 1.2 µM,11%
same,growth inhibition,[6]; at 3.7 µM,21%
same,growth inhibition,[6]; [17],-12%
same,growth inhibition,[6]; at 11.0 µM,18%
same,growth inhibition,[6]; at 33.0 µM,30%
same,growth inhibition,[6]; [18],17%
same,growth inhibition,[6]; at 50.0 µM,40.1%
same,growth inhibition,[6]; at 100.0 µM,30%
same,growth inhibition,[7]; at 1.2 µM,0%
same,growth inhibition,[7]; at 3.7 µM,-10%
same,growth inhibition,[7]; at 11.0 µM,-23%
same,growth inhibition,[7]; at 33.0 µM,15%
same,growth inhibition,[7]; at 100.0 µM,29%
same,growth inhibition,[8]; [17],6%
same,growth inhibition,[8]; [18],54%
same,growth inhibition,[8]; at 50.0 µM,63%
same,growth inhibition,[9]; at 1.2 µM,15%
same,growth inhibition,[9]; at 3.7 µM,-13%
same,growth inhibition,[9]; at 11.0 µM,-14%
same,growth inhibition,[9]; at 33.0 µM,25%
same,growth inhibition,[9]; at 100.0 µM,4%
same,growth inhibition,[10]; [17],28%
same,growth inhibition,[10]; [18],71% (active)
same,growth inhibition,[10]; at 50.0 µM,52.9%
same,growth inhibition,[11]; at 1.2 µM,23%
same,growth inhibition,[11]; at 3.7 µM,18%
same,growth inhibition,[11]; [17],-3%
same,growth inhibition,[11]; at 11.0 µM,20%
same,growth inhibition,[11]; at 33.0 µM,22%
same,growth inhibition,[11]; [18],59%
same,growth inhibition,[11]; at 50.0 µM,42.8%
same,growth inhibition,[11]; at 100.0 µM,42%
same,growth inhibition,[12]; at 1.2 µM,13%
same,growth inhibition,[12]; at 3.7 µM,1%
same,growth inhibition,[12]; at 11.0 µM,18%
same,growth inhibition,[12]; at 33.0 µM,36%
same,growth inhibition,[12]; at 100.0 µM,50%
same,growth inhibition,[13]; at 1.2 µM,-5%
same,growth inhibition,[13]; at 3.7 µM,-22%
same,growth inhibition,[13]; at 11.0 µM,-3%
same,growth inhibition,[13]; at 33.0 µM,26%
same,growth inhibition,[13]; at 100.0 µM,39%
same,growth inhibition,[14]; at 1.2 µM,6%
same,growth inhibition,[14]; at 3.7 µM,4%
same,growth inhibition,[14]; at 11.0 µM,18%
same,growth inhibition,[14]; at 33.0 µM,46%
same,growth inhibition,[14]; at 100.0 µM,51%
same,growth inhibition,[15]; [17],4%
same,growth inhibition,[15]; [18],74% (active)
same,growth inhibition,[15]; at 50.0 µM,46.9%
same,growth inhibition,[16]; at 1.2 µM,8%
same,growth inhibition,[16]; at 3.7 µM,-3%
same,growth inhibition,[16]; at 11.0 µM,7%
same,growth inhibition,[16]; at 33.0 µM,27%
same,growth inhibition,[16]; at 100.0 µM,52%
